Inconclusive results are not listed. Where a call stands in place of a potency, no number is given. A number with no mark means an inactive call. Calls of active or inactive are those of the source. Calls come from the whole dose curve; as a rule, active = well fitted cell-killing curve with a large enough effect; inconclusive = small, poorly fitted or top-dose-only effect, or effect the other way; inactive = flat fitted curve, though single readings scatter.
tested on: CAOV3; assay: Primary qHTS to identify gynecologic anti-cancer compounds using libraries of approved drugs and bioactive compounds (AID 1345084); settings: Gynecologic cancer cell panel viability, ATPlite luminescence, 48 h; series mostly up to 57.5 µM; note: nearly all actives have a fitted effect of over 55% in size
Procedure, shortened: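 Five-concentration response, 48 h; readout is ATP-driven luciferase luminescence.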

SMILES | Potency | activity change, negative = cytotoxicity
COC(=O)C12C(=O)C(C)=C(O)C1(C)C(C)=CC1C3(CO)CCC(O)C(C)(C)C3CCC12C (stereo unspecified) | inactive | 
C=C1[C@H](OC(C)=O)[C@H]2[C@@H](OC(C)=O)[C@](C)(OC(C)=O)C[C@]2(OC(C)=O)C(=O)[C@H](C)/C=C/C(C)(C)C(=O)[C@H](OC(=O)C(C)C)[C@H]1OC(C)=O | inactive | 
COC(=O)N(C)c1c(N)nc(-c2nn(Cc3ccccc3F)c3ncccc23)nc1N | inactive | 
C=C1C[C@]23C[C@H]1CC[C@H]2[C@@]1(C)CCC[C@@]2(C)C(=O)O[C@@H]([C@@H]3O)[C@@H]12 | inactive | 
CC(O)CCC1C(CO[C@@H]2O[C@H](CO)[C@@H](O)[C@H](O)[C@H]2O)CC(O)CC1(C)C (stereo partly specified) | inactive | 
CC1=C2C[C@H]3O[C@@]3(C)CCC3O[C@@]3(C)C[C@@]2(O)OC1=O (stereo partly specified) | inactive | 
O=C(O)Cc1cn(C2OCC(O)C(O)C2O[C@@H]2O[C@H](CO)[C@@H](O)[C@H](O)[C@H]2O)c2ccccc12 (stereo partly specified) | inactive | 
CC(C)C(C#N)O[C@@H]1O[C@H](CO[C@@H]2O[C@@H](C)[C@H](O)[C@@H](O)[C@H]2O)[C@@H](O)[C@H](O)[C@H]1O (stereo partly specified) | inactive | 
COC1CC(OC2CCC3(C)C(=CCC4C3C(OC(C)=O)C(OC(=O)/C=C/c3ccccc3)C3(C)C(C(C)O)CCC43O)C2)OC(C)C1OC1CC(OC)C(OC2OC(C)C(OC3OC(CO)C(O)C(O)C3O)C(OC)C2O)C(C)O1 (stereo unspecified) |  | 1.34% [at 6.55 µM]
C=C1C(O)CC2C(C(=O)O)=COC(O[C@@H]3O[C@H](COC(=O)/C=C/c4ccc(O)cc4)[C@@H](O)[C@H](O)[C@H]3O)C12 (stereo partly specified) | inactive | 
CC(=O)O[C@H]1CC[C@H](C)[C@@]2(C)[C@H](OC(C)=O)c3c(C)coc3C(=O)[C@H]12 | inactive | 

From PubChem BioAssay (NCATS)
